PubChem BioAssay (NCATS)
Where “and” joins values, the source holds several entries; their conditions need not be identical. Equal values may be shown once. Inconclusive results are not listed. Entries that show only a call come without a potency. Calls of active or inactive are those of the source. Unless noted, calls come from the whole dose curve; as a rule, active = well fitted curve in the direction sought with a large enough effect; inconclusive = small, poorly fitted or top-dose-only effect, or another doubt; inactive = no such curve, though single readings can be large; an effect the other way counts as inactive or inconclusive.

Key:
[1] = biological target: Calcium and integrin-binding protein 1 (Homo sapiens) (UniProt Q99828); test: Primary qHTS for Identification of Calcium Integrin Binding Protein 1 (CIB1) Competitor (AID 1508620);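 note: GST tagged CIB1 binding a fluorescein labelled alphaIIb integrin peptide tracer; top concentration of the series differs between compounds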
Method in brief: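 CIB1-GST (1 uM final) and compound incubated 15 min at room temperature before adding FITC-alphaIIb peptide tracer (100 nM final). Competition for binding read by fluorescence polarization (ex 480, em 540) after another 15 min at room temperature.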

[2] = Primary qHTS for small molecule stabilizers of the endoplasmic reticulum resident proteome: Secreted ER Calcium Modulated Protein (SERCaMP) assay (AID 1508630)
Method in brief: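 The SH-SY5Y reporter protocol was run at 3 concentrations up to 38.3 uM (primary) or 11 concentrations (follow-up): 16 h compound, 100 nM thapsigargin for 4 h, then extracellular luciferase luminescence.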

[3] = Primary qHTS for inhibitors of nuclear receptor binding SET domain protein 2 (NSD2) in an isogenic RCH-ACV NSD2 p.E1099K mutant (9B) (AID 1645876); note: nearly all actives have a fitted effect of over 70% in size; note: potency is the fitted concentration of half-maximal effect
[4] = Primary qHTS for inhibitors of nuclear receptor binding SET domain protein 2 (NSD2) in an RCH-ACV wild type WT cells (2C) (AID 1645877); note: nearly all actives have a fitted effect of over 70% in size; note: potency is the fitted concentration of half-maximal effect
[5] = biological target: Cytochrome P450 2D6 (Homo sapiens) (UniProt P10635); test: Cytochrome P450 family 2 subfamily D member 6 (CYP2D6) small molecule antagonists: luciferase biochemical (cell-free) qHTS assay (AID 1645840; active = well fitted curve in the direction sought with a large enough effect in the repeat runs; an effect the other way counts as inactive or inconclusive; note: series mostly up to about 57 µM; nearly all actives have a fitted effect of over 55% in size)
Method in brief: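 P450-Glo CYP2D6 system: proluciferin substrate converted by enzyme to luciferin, read by luminescence proportional to activity. Enzyme-substrate mix with compound 10 min at room temperature, then NADPH regeneration 1 h before detection reagent.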

[6] = biological target: Cytochrome P450 2C9 (Homo sapiens) (UniProt P11712); test: Cytochrome P450 family 2 subfamily C member 9 (CYP2C9) small molecule antagonists: luciferase biochemical (cell-free) qHTS assay (AID 1645842; active = well fitted curve in the direction sought with a large enough effect in the repeat runs; an effect the other way counts as inactive or inconclusive; note: series mostly up to about 57 µM; nearly all actives have a fitted effect of over 55% in size)
Method in brief: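 P450-Glo CYP2C9 system: proluciferin substrate with enzyme in mix containing 0.4% BSA, 10 min at room temperature, then NADPH regeneration solution added and incubated 1 h at 37C. Detection reagent stopped reaction; luminescence read after 20 min as RLU.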

[7] = biological target: Catechol O-methyltransferase (Homo sapiens) (UniProt P21964); test: Confirmatory Screen for Target Class Profiling of Small Molecule Inhibitors of Methyltransferases (AID 1745852); details: MTase-Glo luminescence, SAH detection, recombinant enzyme; measured here: COMT max response; stronger effect = lower value
Catechol O-methyltransferase (Homo sapiens), sequence (P21964 whole entry, looked up): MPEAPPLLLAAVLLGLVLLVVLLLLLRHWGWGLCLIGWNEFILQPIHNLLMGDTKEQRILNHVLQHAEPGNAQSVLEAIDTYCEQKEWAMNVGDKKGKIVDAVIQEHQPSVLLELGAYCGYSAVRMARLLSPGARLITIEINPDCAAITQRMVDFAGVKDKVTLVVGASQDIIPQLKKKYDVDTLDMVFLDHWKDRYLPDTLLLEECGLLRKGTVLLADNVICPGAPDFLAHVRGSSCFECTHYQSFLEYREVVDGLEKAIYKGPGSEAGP

Calcium and integrin-binding protein 1 (Homo sapiens), sequence (Q99828 whole entry, looked up): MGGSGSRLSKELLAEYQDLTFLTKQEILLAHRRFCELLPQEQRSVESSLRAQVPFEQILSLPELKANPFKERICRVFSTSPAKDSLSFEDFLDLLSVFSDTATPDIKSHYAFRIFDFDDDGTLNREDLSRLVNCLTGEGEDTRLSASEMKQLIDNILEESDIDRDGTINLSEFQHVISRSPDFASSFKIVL
Cytochrome P450 2D6 (Homo sapiens), sequence (P10635 whole entry, looked up): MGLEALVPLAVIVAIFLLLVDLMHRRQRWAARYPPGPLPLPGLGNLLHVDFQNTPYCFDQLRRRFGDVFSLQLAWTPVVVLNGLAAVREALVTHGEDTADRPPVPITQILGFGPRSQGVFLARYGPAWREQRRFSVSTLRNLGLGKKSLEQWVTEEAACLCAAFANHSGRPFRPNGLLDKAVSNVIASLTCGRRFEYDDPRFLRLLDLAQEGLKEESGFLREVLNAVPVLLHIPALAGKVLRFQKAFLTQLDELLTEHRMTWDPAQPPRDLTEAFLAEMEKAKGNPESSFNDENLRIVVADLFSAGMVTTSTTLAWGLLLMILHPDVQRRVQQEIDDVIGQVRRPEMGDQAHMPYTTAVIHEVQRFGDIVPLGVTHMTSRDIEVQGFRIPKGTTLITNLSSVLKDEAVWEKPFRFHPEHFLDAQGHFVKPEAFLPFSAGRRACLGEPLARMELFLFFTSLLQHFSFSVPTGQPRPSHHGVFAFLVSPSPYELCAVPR
Cytochrome P450 2C9 (Homo sapiens), sequence (P11712 whole entry, looked up): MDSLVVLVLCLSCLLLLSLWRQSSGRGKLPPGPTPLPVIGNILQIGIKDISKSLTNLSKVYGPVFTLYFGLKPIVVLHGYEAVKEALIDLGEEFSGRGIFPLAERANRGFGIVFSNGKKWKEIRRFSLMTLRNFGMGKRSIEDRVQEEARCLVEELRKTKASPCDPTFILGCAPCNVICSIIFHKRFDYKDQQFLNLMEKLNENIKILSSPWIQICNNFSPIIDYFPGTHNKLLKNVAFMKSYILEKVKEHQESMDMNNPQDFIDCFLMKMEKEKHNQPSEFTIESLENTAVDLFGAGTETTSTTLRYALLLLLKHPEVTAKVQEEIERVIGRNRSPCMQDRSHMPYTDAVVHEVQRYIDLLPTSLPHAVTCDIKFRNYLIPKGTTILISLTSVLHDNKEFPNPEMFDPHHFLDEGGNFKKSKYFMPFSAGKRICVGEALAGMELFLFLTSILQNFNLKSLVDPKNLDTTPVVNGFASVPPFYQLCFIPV

SMILES	outcome [1]	Potency [2]	Potency [3]	Potency [4]	Potency [5]	Potency [6]	activity [7] [%]
C[C@@H]1COC(Nc2ccc3ncnc(Nc4ccc(OCc5nccs5)c(Cl)c4)c3c2)=N1	inactive	inactive	13.2 µM (active)	11800 nM (active)	–	–	–
Cc1c(NC(=O)OC[C@@H]2COCCN2)cn2ncnc(Nc3ccc4c(cnn4Cc4cccc(F)c4)c3)c12	inactive	inactive	16.6 µM (active)	14800 nM (active)	–	–	–
C1Cc2[nH]nc(-c3nn[nH]n3)c2C1	inactive	–	inactive	inactive	inactive	inactive	–
CCn1nnc2c(N3CCOCC3)nc(-c3ccc(NC(=O)Nc4ccc(C(=O)N5CCN(C)CC5)cc4)cc3)nc21	inactive	inactive	18.3 nM (active) and 41.7 nM (active)	46.1 nM (active) and 59 nM (active)	–	–	-6.26
COc1cc2c(Nc3ccc(NC(=O)c4ccccc4)cc3)ncnc2cc1OCCCN1CCOCC1	inactive	inactive	5.15 µM (active) and 4.68 µM (active)	5.15 µM (active) and 934 nM (active)	–	–	–
Cc1ccc(C(N)=O)cc1Nc1nccc(-c2cn(C(C)C)c3cnccc23)n1	inactive	inactive	3.32 µM (active)	1660 nM (active)	–	–	-56.6
COC(=O)Nc1nc2ccc(C(=O)c3ccc(F)cc3)cc2[nH]1	inactive	inactive	1.29 µM (active) and 468 nM (active)	1.03 µM (active) and 372 nM (active)	–	–	–
COc1cc2c(cc1-c1c(C)noc1C)ncc1[nH]c(=O)n([C@H](C)c3ccccn3)c12	inactive	inactive	0.468 µM (active)	468 nM (active)	–	–	–
Cc1cc(C(=O)N2CCN(c3cccc(Cl)c3)CC2)n(-c2ccccc2)n1	inactive	inactive	2.09 µM (active)	1320 nM (active)	–	–	–
COCCOc1ccc2c(c1)ncn2-c1ccc2cccc(N3CCC(N)CC3)c2n1	inactive	inactive	2.3 µM (active) and 2.09 µM (active)	2.3 µM (active) and 2.35 µM (active)	–	–	-17.6
CN1CCN(c2cc(C(=O)Nc3ccc4c(c3)-c3c(c(C(N)=O)nn3-c3ccc(F)cc3)CC4)c(Cl)cn2)CC1	inactive	inactive	7.42 µM (active)	8330 nM (active)	–	–	–
Cc1ccc(-c2ncn(-c3ccc(Nc4nccc(-c5cccc(N6CCOCC6)c5)n4)cc3)n2)cn1	inactive	inactive	1.05 µM (active)	662 nM (active)	–	–	–
CC(=O)OCC(=O)[C@@]1(O)[C@H](C)C[C@H]2[C@@H]3C=C(C)C4=Cc5c(cnn5-c5ccccc5)C[C@]4(C)[C@@H]3[C@@H](O)C[C@@]21C	inactive	inactive	–	13.2 nM (active)	–	–	–
CC1(C)CCC(c2ccc(Cl)cc2)=C(CN2CCN(c3ccc(C(=O)NS(=O)(=O)c4ccc(N[C@H](CCN5CCOCC5)CSc5ccccc5)c(S(=O)(=O)C(F)(F)F)c4)cc3)CC2)C1	inactive	inactive	1.03 µM (active) and 1.18 µM (active)	365 nM (active) and 742 nM (active)	–	–	–
CN1c2cc(O)c(N=NC(N)=O)cc2CC1S(=O)(=O)O (stereo unspecified)	inactive	inactive	inactive	inactive	–	–	–
Cc1nc(N)ncc1-c1nc(N2CCOCC2)c2sc(C(C)(C)O)cc2n1	inactive	inactive	81.7 nM (active) and 590 nM (active)	115 nM (active) and 468 nM (active)	–	–	–
Clc1ccc2ncc(-c3cccc(NC4CNC4)n3)n2c1	inactive	inactive	inactive	inactive	–	–	–
Nc1cccc(-c2cc3c(Oc4cccc(O)c4)ncnc3[nH]2)c1	inactive	inactive	1.15 µM (active) and 1.05 µM (active)	1.15 µM (active) and 833 nM (active)	–	–	-47.2
CCN1CCN(CC(=O)Nc2ccc(-c3cccc4c(=O)cc(N5CCOCC5)oc34)c3sc4ccccc4c23)CC1	inactive	inactive	66.8 nM (active) and 257 nM (active)	94.4 nM (active) and 257 nM (active)	–	–	–
CN[C@H]1CCc2cc(OC)c(OC)c(OC)c2-c2ccc(OC)c(=O)cc21	inactive	inactive	0.105 µM (active)	118 nM (active)	–	–	–
CC(=O)Nc1sc2c(c1-c1nc3ccccc3s1)CNC2	inactive	inactive	2.9 µM (active)	2900 nM (active)	–	–	–
C[C@@]12O[C@@H](C[C@]1(O)CO)n1c3ccccc3c3c4c(c5c6ccccc6n2c5c31)CNC4=O	inactive	inactive	0.0661 µM (active)	66.1 nM (active)	–	–	–
CC[C@@]1(O)C(=O)OCc2c1cc1n(c2=O)Cc2cc3cc(O)ccc3nc2-1	inactive	inactive	0.0209 µM (active)	11.8 nM (active)	–	–	–
CC[C@@H]1C(=O)N(C)c2cnc(Nc3ccc(C(=O)NC4CCN(C)CC4)cc3OC)nc2N1C1CCCC1	inactive	inactive	0.0372 µM (active)	37.2 nM (active)	–	–	-18.1
